# According to ChEMBL document CHEMBL3988442, “University of Dundee, Small-Polar-MMV Screening Library” (2021):
# For some of these results: Results with a measured potency or affinity are listed apart.
# Legend:
# Design in all cases: scale not given: direction of the effect not stated beside the values
# [1] = target: Protein translocase subunit SecA (Escherichia coli (strain K12)) (UniProt P10408); assay: Assay to Identify E. coli SecA ATPase Inhibitors; assay type: functional; details: 30 µM
# Sequence of Protein translocase subunit SecA (Escherichia coli (strain K12)) (P10408 whole entry): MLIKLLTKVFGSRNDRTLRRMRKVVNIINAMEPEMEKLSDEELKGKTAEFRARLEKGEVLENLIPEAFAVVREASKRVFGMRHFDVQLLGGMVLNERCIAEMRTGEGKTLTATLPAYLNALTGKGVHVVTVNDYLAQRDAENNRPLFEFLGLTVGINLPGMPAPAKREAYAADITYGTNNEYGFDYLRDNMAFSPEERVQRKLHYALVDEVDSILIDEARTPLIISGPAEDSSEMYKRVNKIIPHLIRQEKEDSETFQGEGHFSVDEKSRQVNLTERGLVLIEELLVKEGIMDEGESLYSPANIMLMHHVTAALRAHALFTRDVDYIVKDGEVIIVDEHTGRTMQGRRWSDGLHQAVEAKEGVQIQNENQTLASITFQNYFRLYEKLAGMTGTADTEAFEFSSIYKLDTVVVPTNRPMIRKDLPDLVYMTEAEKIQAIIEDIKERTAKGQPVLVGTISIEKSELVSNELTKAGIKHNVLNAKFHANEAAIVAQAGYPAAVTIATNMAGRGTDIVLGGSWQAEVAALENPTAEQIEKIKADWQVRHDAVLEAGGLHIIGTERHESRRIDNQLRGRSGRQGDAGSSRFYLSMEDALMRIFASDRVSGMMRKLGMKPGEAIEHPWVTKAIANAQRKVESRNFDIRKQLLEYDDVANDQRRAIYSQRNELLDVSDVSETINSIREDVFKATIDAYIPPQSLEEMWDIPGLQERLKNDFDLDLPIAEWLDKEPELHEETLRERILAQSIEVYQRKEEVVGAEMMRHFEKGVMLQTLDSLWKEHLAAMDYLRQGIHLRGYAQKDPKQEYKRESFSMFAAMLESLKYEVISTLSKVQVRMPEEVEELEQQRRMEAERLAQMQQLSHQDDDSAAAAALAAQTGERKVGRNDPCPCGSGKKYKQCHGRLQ
# [2] = target: T1, Ubiquitin-activating enzyme e1, putative (Leishmania donovani (strain BPK282A1)) (UniProt E9BSI1); assay: Leishmania donovani Ubiquitin Activating Enzyme (LdE1); assay type: functional; details: 30 µM
# T1 sequence (whole entry): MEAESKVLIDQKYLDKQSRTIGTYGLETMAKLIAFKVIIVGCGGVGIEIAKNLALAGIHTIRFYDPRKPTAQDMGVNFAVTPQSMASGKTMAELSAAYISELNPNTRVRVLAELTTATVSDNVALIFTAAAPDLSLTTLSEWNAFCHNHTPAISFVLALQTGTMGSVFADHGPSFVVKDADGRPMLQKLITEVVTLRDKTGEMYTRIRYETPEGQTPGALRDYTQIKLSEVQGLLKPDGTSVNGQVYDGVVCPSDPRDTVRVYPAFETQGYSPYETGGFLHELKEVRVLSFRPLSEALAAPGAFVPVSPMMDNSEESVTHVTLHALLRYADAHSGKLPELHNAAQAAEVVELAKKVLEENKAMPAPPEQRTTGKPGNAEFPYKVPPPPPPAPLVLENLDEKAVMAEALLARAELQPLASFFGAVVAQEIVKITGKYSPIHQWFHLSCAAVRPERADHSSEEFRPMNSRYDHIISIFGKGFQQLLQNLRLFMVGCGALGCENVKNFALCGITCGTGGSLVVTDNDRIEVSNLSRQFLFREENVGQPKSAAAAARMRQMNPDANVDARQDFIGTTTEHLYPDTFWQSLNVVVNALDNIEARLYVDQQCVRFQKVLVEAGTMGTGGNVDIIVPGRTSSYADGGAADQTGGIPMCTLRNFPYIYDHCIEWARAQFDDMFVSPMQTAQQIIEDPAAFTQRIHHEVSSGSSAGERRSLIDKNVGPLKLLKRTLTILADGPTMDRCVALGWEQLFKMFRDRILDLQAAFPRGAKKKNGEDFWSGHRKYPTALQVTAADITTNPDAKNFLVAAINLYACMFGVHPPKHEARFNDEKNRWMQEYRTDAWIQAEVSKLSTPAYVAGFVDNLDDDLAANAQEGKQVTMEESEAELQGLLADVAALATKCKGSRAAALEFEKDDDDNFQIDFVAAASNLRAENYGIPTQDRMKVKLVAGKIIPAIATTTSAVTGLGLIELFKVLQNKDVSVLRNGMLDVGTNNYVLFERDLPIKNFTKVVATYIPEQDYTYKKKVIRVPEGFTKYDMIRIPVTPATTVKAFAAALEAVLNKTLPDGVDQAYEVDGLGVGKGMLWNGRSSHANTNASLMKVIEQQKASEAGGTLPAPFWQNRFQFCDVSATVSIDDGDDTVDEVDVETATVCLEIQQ
# [3] = target: AMP-activated protein kinase, AMPK (Homo sapiens) (UniProt P54646+O43741+P54619+Q9UGJ0+Q9Y478+Q13131+Q9UGI9); assay: AMP-dependent Kinase enzyme assay. An in vitro enzyme assay that detects ADP turnover that is directly proportional to AMPK activity. This uses naive AMPK that is activated during the assay with MK-8722; assay type: functional; details: 30 µM
# [4] = target: Sialic acid-binding Ig-like lectin 9 (Homo sapiens) (UniProt Q9Y336); assay: Hs-Siglec9 ALPHAscreen SOP 20170721; details: 10 µM
# Sequence of Sialic acid-binding Ig-like lectin 9 (Homo sapiens) (Q9Y336 whole entry): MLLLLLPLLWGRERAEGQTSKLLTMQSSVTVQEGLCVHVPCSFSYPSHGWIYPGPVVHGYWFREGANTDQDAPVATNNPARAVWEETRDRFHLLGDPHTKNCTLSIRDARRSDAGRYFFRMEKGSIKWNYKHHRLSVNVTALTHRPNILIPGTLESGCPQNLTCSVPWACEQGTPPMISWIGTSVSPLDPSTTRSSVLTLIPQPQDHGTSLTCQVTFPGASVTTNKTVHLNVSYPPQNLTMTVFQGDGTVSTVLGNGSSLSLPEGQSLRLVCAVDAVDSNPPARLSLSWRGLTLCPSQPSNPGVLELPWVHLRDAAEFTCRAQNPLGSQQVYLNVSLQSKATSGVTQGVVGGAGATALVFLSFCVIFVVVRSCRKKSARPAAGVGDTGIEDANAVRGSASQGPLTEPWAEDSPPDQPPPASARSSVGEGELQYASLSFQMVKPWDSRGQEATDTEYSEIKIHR
# Trypanosoma cruzi = assay: Trypanosoma cruzi phosphomannomutase and mannose-1-phosphate guanylyltransferase assay; assay type: functional; details: 10 µM
# [5] = target: T2, Arginase-2, mitochondrial (Homo sapiens) (UniProt P78540); assay: in vitro enzyme assay to detect the production of urea directly proportional to the activity of Arginase II; assay type: functional; details: 33.3 µM; also: in the data most compounds retested in dose-response had high values
# T2 sequence (whole entry): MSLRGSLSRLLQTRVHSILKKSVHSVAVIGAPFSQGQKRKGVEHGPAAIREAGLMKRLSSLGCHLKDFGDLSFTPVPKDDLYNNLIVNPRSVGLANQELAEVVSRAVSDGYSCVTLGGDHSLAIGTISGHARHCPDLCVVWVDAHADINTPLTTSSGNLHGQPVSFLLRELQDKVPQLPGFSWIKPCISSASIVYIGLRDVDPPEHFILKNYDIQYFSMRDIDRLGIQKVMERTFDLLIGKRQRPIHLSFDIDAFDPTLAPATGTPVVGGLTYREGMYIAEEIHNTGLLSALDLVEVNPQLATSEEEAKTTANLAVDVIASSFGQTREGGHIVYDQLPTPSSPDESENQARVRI
# [6] = target: T3, Proteasome subunit beta (Trypanosoma cruzi) (UniProt O96673); assay: Trypanosoma cruzi proteasome chymotrypsin-like activity (TcProtChymo) assay.; also: in the data most compounds retested in dose-response had high values; assay type: functional; details: 9.37 µM
# T3 sequence (whole entry): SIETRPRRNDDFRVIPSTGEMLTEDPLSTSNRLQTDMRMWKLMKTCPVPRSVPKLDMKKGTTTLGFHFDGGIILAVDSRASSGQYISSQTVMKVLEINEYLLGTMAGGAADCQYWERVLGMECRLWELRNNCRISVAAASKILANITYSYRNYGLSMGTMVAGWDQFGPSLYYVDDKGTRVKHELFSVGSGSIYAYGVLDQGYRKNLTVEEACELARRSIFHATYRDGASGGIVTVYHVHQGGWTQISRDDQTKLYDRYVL
# Homo sapiens = species: Homo sapiens; assay: To identify inhibition of the IFN signalling (Jak-Stat) pathway via expression of an eGFP reporter gene under the control of an IFN-stimulated response element (ISRE) containing MxA promoter.; assay type: functional; details: 30 µM
# [7] = target: T4, Tyrosyl-tRNA synthetase, putative (Trypanosoma cruzi (strain CL Brener)) (UniProt Q4DSP6); assay: Trypanosoma cruzi tyrosyl tRNA synthetase (TcYRS) _High Tyrosine SOP; assay type: functional; details: 30 µM; also: in the data most compounds retested in dose-response had high values
# T4 sequence (whole entry): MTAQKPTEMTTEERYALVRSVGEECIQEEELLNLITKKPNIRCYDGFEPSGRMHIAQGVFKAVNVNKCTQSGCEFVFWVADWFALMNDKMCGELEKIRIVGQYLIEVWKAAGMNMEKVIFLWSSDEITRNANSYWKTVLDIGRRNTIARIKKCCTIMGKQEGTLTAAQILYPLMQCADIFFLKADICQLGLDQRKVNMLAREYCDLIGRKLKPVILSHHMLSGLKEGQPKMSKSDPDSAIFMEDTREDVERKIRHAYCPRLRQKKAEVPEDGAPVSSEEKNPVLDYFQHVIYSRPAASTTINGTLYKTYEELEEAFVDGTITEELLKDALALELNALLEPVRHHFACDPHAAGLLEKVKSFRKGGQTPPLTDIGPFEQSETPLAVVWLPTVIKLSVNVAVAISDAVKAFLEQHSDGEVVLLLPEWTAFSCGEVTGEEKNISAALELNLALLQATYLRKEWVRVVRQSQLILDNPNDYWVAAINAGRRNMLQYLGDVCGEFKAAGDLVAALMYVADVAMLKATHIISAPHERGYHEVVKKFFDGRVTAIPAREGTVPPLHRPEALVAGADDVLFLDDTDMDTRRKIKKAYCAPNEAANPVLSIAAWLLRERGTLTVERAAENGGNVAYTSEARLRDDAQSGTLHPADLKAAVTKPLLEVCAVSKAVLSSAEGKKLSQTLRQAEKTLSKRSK
# [8] = target: T4, Tyrosyl-tRNA synthetase, putative (Trypanosoma cruzi (strain CL Brener)); assay: Trypanosoma cruzi tyrosyl tRNA synthetase (TcYRS) SOP; assay type: functional; details: 30 µM
# [9] = target: Chromo domain-containing protein 1 (Saccharomyces cerevisiae (strain ATCC 204508 / S288c) (Baker's yeast)) (UniProt P32657); assay: ScCHD-1 Enzyme Inhibition Assay; assay type: functional; details: 30 µM; also: in the data most compounds retested in dose-response had high values
# Sequence of Chromo domain-containing protein 1 (Saccharomyces cerevisiae (strain ATCC 204508 / S288c) (Baker's yeast)) (P32657 whole entry, the tested form may be a part): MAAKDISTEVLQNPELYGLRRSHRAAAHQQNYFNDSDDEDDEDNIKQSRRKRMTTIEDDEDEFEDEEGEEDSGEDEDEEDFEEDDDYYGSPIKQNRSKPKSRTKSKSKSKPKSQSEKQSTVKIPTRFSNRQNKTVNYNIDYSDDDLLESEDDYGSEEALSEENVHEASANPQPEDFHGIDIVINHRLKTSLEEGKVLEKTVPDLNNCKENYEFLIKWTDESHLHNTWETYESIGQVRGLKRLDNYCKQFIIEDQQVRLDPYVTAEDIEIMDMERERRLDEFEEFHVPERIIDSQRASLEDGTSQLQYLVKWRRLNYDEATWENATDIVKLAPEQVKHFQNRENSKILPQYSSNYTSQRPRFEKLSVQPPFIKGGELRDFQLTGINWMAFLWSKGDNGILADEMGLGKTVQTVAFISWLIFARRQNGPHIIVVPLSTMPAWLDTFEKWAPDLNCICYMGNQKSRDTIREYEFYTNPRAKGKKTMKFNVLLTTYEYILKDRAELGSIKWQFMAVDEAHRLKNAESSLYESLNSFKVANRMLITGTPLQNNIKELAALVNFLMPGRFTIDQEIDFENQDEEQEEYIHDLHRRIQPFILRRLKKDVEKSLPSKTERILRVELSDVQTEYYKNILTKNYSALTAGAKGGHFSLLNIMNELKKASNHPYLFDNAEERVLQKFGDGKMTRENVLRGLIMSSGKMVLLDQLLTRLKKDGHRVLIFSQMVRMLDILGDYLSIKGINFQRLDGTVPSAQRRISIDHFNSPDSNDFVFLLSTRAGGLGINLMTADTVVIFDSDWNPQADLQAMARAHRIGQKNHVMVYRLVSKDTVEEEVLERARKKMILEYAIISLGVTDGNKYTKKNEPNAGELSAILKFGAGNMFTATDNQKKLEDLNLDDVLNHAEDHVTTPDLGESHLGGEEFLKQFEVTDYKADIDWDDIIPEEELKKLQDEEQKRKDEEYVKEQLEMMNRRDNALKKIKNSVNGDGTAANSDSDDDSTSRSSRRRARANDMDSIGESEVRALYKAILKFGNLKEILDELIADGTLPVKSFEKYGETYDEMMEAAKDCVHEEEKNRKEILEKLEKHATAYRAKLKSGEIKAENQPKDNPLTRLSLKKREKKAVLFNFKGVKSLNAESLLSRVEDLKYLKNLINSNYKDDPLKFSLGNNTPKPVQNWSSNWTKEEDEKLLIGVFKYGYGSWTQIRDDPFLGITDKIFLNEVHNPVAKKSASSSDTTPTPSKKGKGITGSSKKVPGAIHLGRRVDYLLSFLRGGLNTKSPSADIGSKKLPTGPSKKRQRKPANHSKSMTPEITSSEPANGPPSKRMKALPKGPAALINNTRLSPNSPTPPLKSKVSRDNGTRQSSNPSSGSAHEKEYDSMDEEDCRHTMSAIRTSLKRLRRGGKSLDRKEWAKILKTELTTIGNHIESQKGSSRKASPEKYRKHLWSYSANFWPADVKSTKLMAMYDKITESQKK
SMILES,Percent Effect [1],Percent Effect [2],Percent Effect [3],Percent Effect [4],Percent Effect (Trypanosoma cruzi),Percent Effect [5],Percent Effect [6],Percent Effect (Homo sapiens),Percent Effect [7],Percent Effect [8],Percent Effect [9]
Cc1cc(C[C@@H]2COC[C@H]2NCc2ccccc2C(F)(F)F)on1,-5.6%,4.05%,-0.353%,6.23%,1.58%,0.232%,14%,5.54%,3.23%,11.7%,-18.2%
COCCCNC(=O)NCc1ccc(C)cc1,-4.5%,6.33%,-3.62%,-1.57%,-0.308%,-4.52%,13.2%,1.42%,5.21%,17.7%,-28.6%
Cc1nc(Nc2ncccn2)cc(C2CCCN2CC(C)C)n1 (stereo unspecified),-6.07%,5.33%,4.6%,-0.413%,-1.38%,-2.56%,-1.5%,0.824%,2.13%,6.41%,-1.78%
CN(C(=O)NCCCN1CCCC1)C1CCN(c2ccccc2)C1=O (stereo unspecified),5.28%,15.8%,2.15%,-4.7%,-7.71%,0.766%,20.9%,24.5%,4.41%,12.2%,-10.3%
COc1ccccc1NC(=O)NCC(O)(c1ccccc1)C1CC1 (stereo unspecified),-6.75%,11%,-22.1%,33.1%,7.05%,7.27%,12.9%,7.23%,0%,10%,-6.95%
CCN(Cc1ccc2c(c1)OCO2)C(=O)NC(C)Cn1cccn1 (stereo unspecified),-2.99%,20.8%,2.96%,-4.68%,-5.43%,1.42%,8.78%,5.38%,4.85%,14.6%,-8.47%
CC(C)OCCN1CCC(N2CCN(C)C2=O)CC1,-8.32%,10.4%,-1.47%,4.31%,8.24%,-6.05%,-1.18%,6.82%,4.85%,14.6%,-9.74%
Cc1nc(C)n(C2CCCN(C(=O)CCc3ccncc3)C2)n1 (stereo unspecified),-5.25%,16.2%,0.169%,8.78%,2.34%,4.17%,6.34%,0.916%,12.9%,11%,-8.81%
CCn1nc2c(cc1=O)CN(Cc1nc3ccccc3c(=O)[nH]1)CC2,-5.88%,5.48%,-24.8%,-1.63%,-1.57%,-1.36%,18.3%,10.3%,6.45%,10%,-4.67%
Cc1noc2ncc(C(=O)NCC3CCN(C(C)C)C3)cc12 (stereo unspecified),-2.65%,2.63%,2.21%,2.67%,-6.58%,4.21%,4.34%,4.5%,-0.49%,4.88%,3.24%
O=C(Cn1c(=O)n(Cc2ccco2)c2ncccc21)NC1CCCCC1,-8.09%,14.9%,-4.42%,11.5%,8.5%,-4.41%,18.6%,3.85%,6.45%,14.3%,53%
